# hgDAF12 agonist = activates the H. glycines DAF-12 receptor ligand-binding domain; AID 687014; activation, % at 6.8 µM; HEK293 GAL4-hgDAF12 UAS-luciferase reporter, agonist luminescence; normalized to butyrate control; hit rate 1.8% among 370,000;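 active = activation above a cutoff set at the mean of all screened compounds plus 3 SD, cut at about 10% in these data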;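 note: 0% = DMSO wells and 100% = sodium butyrate wells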
# DAX1 inh-1 = inhibitors of DAX1 repression of SF-1 activated StAR promoter; HEK293T StAR-luciferase reporter, SF-1/DAX-1 repression relief; inhibition, % at 6.8 µM; hit rate 1.1% among 370,000; AID 652010;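 active = inhibition above the mean over all tested compounds plus 3 SD, cut at about 3.6% in these data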;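 note: 0% = DAX-1 cells with DMSO and 100% = cells lacking DAX-1 with DMSO; higher inhibition means more luminescence from relief of DAX-1 repression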
# hcDAF-12 act = H. contortus DAF-12 activation, primary screen; HEK293 hcDAF-12 lit1-tk-luc reporter, luminescence; 0% DMSO, 100% Δ7-dafachronic acid; activation, % at 6.8 µM; AID 652067; hit rate 1.4% among 370,000;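 active = activation above the mean of all tested compounds plus 3 SD, cut at about 5.5% in these data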;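 note: 100% = response to 3 µM Δ7-dafachronic acid high control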
# ssDAF12 agonist = activates DAF-12 receptor from parasite S. stercoralis; HEK293 ssDAF-12/GRIP1 lit1-tk-luc reporter, luminescence; % of 3 µM dafachronic acid response; activation, % at 6.8 µM; hit rate 1% among 370,000;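 active = activation above the mean over all tested compounds plus 3 SD, cut at about 0.9% in these data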;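 note: 0% = DMSO-only wells and 100% = 3 µM delta7-dafachronic acid wells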
# SMARCA2 act = activators of SMARCA2 function. MG213 cells, MMTV-luciferase reporter, dexamethasone, overnight. activation, % at 9.1 µM. hit rate 1% among 370,000; in the data active = activation above about 7.8%;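 note: 0% = vehicle wells and 100% = reference activator wells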
# DAX1 inh-2 = inhibits human nuclear receptor DAX1; P51843; HEK293 Gal4-DAX1 luciferase reporter, luminescence; inhibition, % at 6.75 µM; hit rate 0.99% among 340,000;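 active = inhibition above the mean over all tested compounds plus 3 SD, cut at about 4.2% in these data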;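 note: 0% = DAX1-transfected cells with DMSO and 100% = empty-vector control cells with DMSO; inhibition shows as a rise in luminescence from relieved DAX1 repression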
# Target sequence (P51843 207-470 limits assumed): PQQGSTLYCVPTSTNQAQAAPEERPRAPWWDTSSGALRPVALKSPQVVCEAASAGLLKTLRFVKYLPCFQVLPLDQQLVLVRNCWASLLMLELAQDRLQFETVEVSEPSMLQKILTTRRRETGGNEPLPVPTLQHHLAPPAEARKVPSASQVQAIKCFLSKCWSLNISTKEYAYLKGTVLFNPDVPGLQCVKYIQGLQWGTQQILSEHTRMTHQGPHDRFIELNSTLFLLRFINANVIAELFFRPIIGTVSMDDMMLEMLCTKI
# * hit, by the source's call; . = no result shown. Compounds with a hit are over-represented: about 4.8% of the library has one in this group of screens.
SMILES,hgDAF12 agonist,DAX1 inh-1,hcDAF-12 act,ssDAF12 agonist,SMARCA2 act,DAX1 inh-2
CN(C)S(=O)(=O)Oc1ccsc1C(=O)Nc1ccc(Cl)c(Cl)c1,-0.8,-1.2,-2.3,-1.4,2.5,0.2
S=C(Nc1ccc(Cl)cc1Cl)N1CCOCC1,0.2,0.5,0.4,-0.2,-1.3,-0.5
CC(C)CNC(=O)OCc1cn(Cc2cc(F)ccc2F)nn1,2.0,-0.4,-0.7,-0.4,-1.5,.
O=C(CN1CCCCC1)N=Nc1c(O)[nH]c2ccccc12,0.6,-0.1,2.6,-0.6,-2.7,2.9
CC(C)(C)OC(=O)C1[C@H](O)C=CC[C@H]1S(=O)c1ccccc1 (stereo not given in full),-2.2,.,0.1,-0.8,.,.
O=C(Nc1nccs1)c1sc2cc(Cl)ccc2c1Cl,4.8,0.6,2.3,1.4*,4.0,0.9
CCOC(CNC(=O)c1cc2c(=O)n(CC)c3ccccc3c2s1)OCC,-1.4,-0.4,-2.3,-1.6,-1.3,-0.8
CN(CC(=O)Nc1cccc(F)c1)C(=O)CNS(=O)(=O)c1ccc(N(C)C)c([N+](=O)[O-])c1,2.7,-0.6,-0.1,-1.2,-1.6,4.4*
Cc1cccc(Nc2nnc(SCC(=O)Nc3ccccc3[N+](=O)[O-])s2)c1,3.4,-0.3,3.9,-0.2,-0.8,4.4*
CCOC(=O)c1sc(NC(=O)c2ccc(=O)[nH]c2)nc1C,-0.1,0.0,0.5,-0.4,-1.4,6.1*
CCCc1nc2c(C)cc(Br)cn2c1Cc1ccccc1OC,4.0,0.1,2.6,-0.5,-2.1,.
Cn1cnc([N+](=O)[O-])c1Sc1nnc(-c2ccccc2)c(-c2ccccc2)n1,-1.9,-1.1,-0.8,-1.0,-2.3,.
Cc1ccc(-c2cc3nc(-c4ccccc4)cc(N)n3n2)cc1,9.9,1.6,0.5,-0.4,1.2,1.3
CCOC(=O)C1CCN(C(=O)CCS(=O)(=O)c2ccc3c(c2)CCN3C(=O)CC)CC1,0.6,0.2,-1.2,-1.5,-1.4,-0.7
O=C(O)c1cccc(NC(=O)c2ccc(Cl)c(S(=O)(=O)N3CCCCCC3)c2)c1,10.9*,2.1,2.0,-0.5,7.7,-3.9
O=C(OCc1cccc(F)c1)c1ccc2c(=O)n3c(nc2c1)CCC3,2.2,-0.5,-2.1,-1.1,2.0,4.5*
O=C(CSc1nnnn1C1CCCC1)NCCc1ccccc1,4.7,0.6,-0.2,-0.9,0.7,5.3*
CC(C)CN1CCN(Cc2c[nH]c3ccccc23)CC1CCO (stereo not given),1.2,0.0,3.0,0.6,-1.7,-0.7
CCCC(=O)Nc1cnc(NC(=O)c2cccc(F)c2)cc1C,12.6*,2.7,4.1,0.7,2.8,-0.6
Cc1ccc2nsnc2c1NC(=O)c1sc2ccccc2c1Cl,0.1,-0.4,-0.1,-1.8,-3.0,-0.4
NS(=O)(=O)c1ccc(NC(=O)Nc2ccc(Cl)cc2)cc1,12.5*,-0.6,0.6,-1.6,1.6,-0.1
N#C/C(=C/c1ccc(N2CCCCCC2)o1)c1ccc(Cl)cc1,.,.,.,.,.,-1.2
O=C(O)c1cc(-c2cc3ccccc3o2)nn1-c1ccccc1,1.9,0.1,5.8*,2.5*,0.4,0.6
O=C(CC1SC(=Nc2ccccc2)N(CCO)C1=O)Nc1ccccc1 (stereo not given),1.7,0.2,-1.3,-1.3,-0.8,0.6
Cc1ccc(-n2c(SCC(=O)Nc3ccccc3-c3ccccc3)nnc2-c2cccs2)cc1,-1.0,-0.5,-0.2,-1.5,4.7,.
SMILES,hgDAF12 agonist,DAX1 inh-1,hcDAF-12 act,ssDAF12 agonist,SMARCA2 act,DAX1 inh-2
c1ccc(COc2ccc3nocc3c2)cc1,10.7*,0.7,4.1,-0.7,5.0,3.6
O=C(Nc1ccc(F)cc1)OCc1cn(Cc2ccccc2)nn1,-1.6,-1.0,-0.8,-0.3,-1.1,.
CN(c1ccc(OCC(=O)NCCc2ccccc2)cc1)S(=O)(=O)c1ccc(Cl)cc1,3.1,4.2*,3.2,-0.5,-1.7,-0.4
CCn1c(SCC(=O)Nc2cccc(NC(C)=O)c2)nc2c([nH]c3ccccc32)c1=O,4.3,-2.4,1.3,1.1*,2.2,0.2
O=C(O)/C(=C\c1ccc(-c2ccccc2[N+](=O)[O-])o1)c1ccccc1,3.9,0.1,5.7*,0.9*,0.7,2.4
Cc1cc(N2CCN(CC(C)(C)O)C[C@@H]2C)ccc1N1CCN(Cc2ccccc2)[C@@H](C)C1,-2.3,-2.2,-1.1,-0.7,-2.2,.
COC(=O)c1cc2c(c3c4cc(F)ccc4n(S(=O)(=O)c4ccc(OC)cc4)c13)C(=O)N(Cc1ccccc1OC)C2,1.2,-0.1,-0.9,-0.6,-5.3,.
O=C(NNc1nc2ccccc2s1)Nc1ccc(F)cc1,9.7,1.4,4.5,0.1,0.0,6.0*
O=C1C(=Cc2cccn2-c2ccccc2)C(=O)c2ccccc21,5.2,0.2,2.2,1.0*,0.1,-1.0
Cc1nnc(SCC(=O)NNC(=O)c2ccc(F)cc2)n1Cc1ccccc1,0.5,0.1,2.1,1.4*,-2.8,4.5*
O=C(CC1CCCC1)N[C@H](C(=O)N1CCC[C@H]1C(=O)NC1CCCC1)c1ccccc1,-1.3,-0.1,-2.0,-1.5,-3.4,.
CCCOc1ccc(-c2c(C(=O)N/N=C/c3ccccc3)nnn2-c2nonc2N)cc1,-0.9,-0.1,-0.4,2.4*,-4.8,2.5
Cc1cc(OCC(=O)N(C)Cc2ccccc2)ccc1Br,5.2,-0.8,-0.8,-0.4,3.4,0.6
CCN1C(=O)CC(c2ccc(OC(C)C)cc2)C1=O (stereo not given),0.2,0.4,-0.1,-0.9,1.0,4.5*
CCOC(=O)/C=C/c1ccc2oc3ccccc3c(=O)c2c1,6.8,1.0,5.0,2.0*,7.8,1.4
COc1cccc(NC(=O)c2ccccc2Oc2ccccc2)c1,0.1,-0.2,-2.0,-1.2,-6.0,1.3
O=C(CSc1nnc(SCC(=O)c2ccco2)s1)c1ccco1,-0.7,-1.0,1.6,0.3,-0.2,-0.6
O=C(Nc1nc2ccsc2c(=O)s1)c1ccc(F)cc1Cl,5.5,0.9,-0.6,-1.7,7.2,7.8*
CCC(=O)c1ccc(OC(=O)c2cnccn2)cc1,4.5,-0.4,1.1,-0.9,2.5,5.0*
COc1cccc(-c2nc(-c3ccc(C(=O)O)cc3)no2)c1,9.0,1.8,3.5,1.0*,4.8,1.8
CCCCCCCCN1C(=O)[C@@H](CC(=O)NCCc2ccccc2OC)C[C@@]2(C(=O)OC)C1=C[C@H](COCc1ccccc1)O[C@@H]2C,-1.7,0.3,-2.2,-0.7,-4.6,.
Cc1noc(C)c1C(=O)NC(Cc1c[nH]c2ccccc12)C(=O)O (stereo not given),-1.4,-0.6,2.9,1.2*,-3.1,0.6
COc1ccc(/C=C/C(=O)NC(=S)Nc2ccccc2)cc1OC,-1.2,-0.5,-1.8,-1.0,-1.6,0.3
COCCNCC(=O)Nc1ccc(C)c(S(=O)(=O)N2CCCCC2)c1,-1.8,0.6,-0.1,-1.2,-3.7,4.3*
O=[N+]([O-])c1ccc2cn(-c3ccccc3)nc2c1,13.2*,2.6,6.0*,1.1*,6.9,1.3
Cc1ccc(C)c(N2CCN(C(=O)CCS(=O)(=O)c3ccc4c(c3)CCN4C(=O)C3CC3)CC2)c1,-1.6,0.2,1.7,-1.0,7.9*,1.5

# Source: PubChem BioAssay (The Scripps Research Institute Molecular Screening Center)
